# HCV inh: qHTS Assay for Inhibitors of Hepatitis C Virus (HCV) | Huh7.5.1 HCVcc-Cre infection, luciferase reporter, 44 h | Potency, µM (top dose mostly 41.8 µM), inactives show at the highest dose activity change, negative = inhibition, hits mostly inhibitors | hit rate 3.4% among 340,000 | AID 651820, 2012
#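 Antiviral activity was scored by luciferase reporter output from cells infected with HCVcc-Cre (~0.5 moi) in presence of compound, 44 h infection period, cells seeded 1,000/well 4 h prior.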
# Pf growth 48h: Primary qHTS for delayed death inhibitors of the malarial parasite plastid, 48 hour incubation; AID 504832, 2011; P. falciparum luciferase growth in erythrocytes, 48 h; hit rate 5.9% among 310,000; Potency, µM (highest dose often 28.7 µM), for inactives: top-dose activity change, negative = inhibition, hits mostly inhibitors
#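 Here the parasites carry a stable luciferase gene and grow inside erythrocytes in Albumax-based RPMI medium with compound for one erythrocytic cycle. Activity is scored as loss of luminescent signal.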
# Pf growth 96h: Primary qHTS for delayed death inhibitors of the malarial parasite plastid, 96 hour incubation. P. falciparum luciferase reporter growth, 96 h. Potency, µM (doses to about 28.7 µM), inactives show top-dose activity change, negative = inhibition, hits mostly inhibitors. hit rate 6.9% among 320,000. AID 504834, 2011
#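 Two parasite generations (96 h, 37 C, 5% CO2) of compound exposure in infected erythrocytes (0.05% parasitemia, 2% hematocrit). Luciferase-reporter P. falciparum; decreased luminescence indicates inhibited growth, aimed at apicoplast-acting delayed death.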
# AMA1-RON2 inh: qHTS for Inhibitors of AMA1-RON; Towards Development of Antimalarial Drug Lead: Primary Screen | hit rate 0.2% among 360,000 | Plasmodium falciparum AMA1 (3D7) - RON2 peptide interaction | AID 720542, 2013 | AlphaScreen AMA1-biotinylated RON2 peptide binding | Potency, µM (doses to about 58.2 µM), for the others: top-dose activity change, negative = inhibition, usual class: inhibitors;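 also: 0% = vehicle wells and -100% = peptide control; nearly all actives have a fitted effect of over 45% in size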
#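 AMA1 (3D7) with his tag at 25 nM final met compounds first, then biotinylated RON2 peptide at 25 nM; detection used donor plus acceptor beads, 10 µg/mL apiece, read by AlphaScreen after 30 min at room temperature.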
# * = called active by the depositor; ? = inconclusive; nt = no result given; [ ] = remark or other dose. Most compounds without a hit are left out; they make up all but 11% or so of the library. Calls follow the shape of the dose curve; as a rule, active = well fitted curve in the direction sought with a large enough effect; inconclusive = small, poorly fitted or top-dose-only effect, or another doubt; inactive = no such curve, though single readings can be large; an effect the other way counts as inactive or inconclusive. Unless noted, % is scaled to controls: 0 for no effect and ±100 for the full control effect; potency is read from the fitted curve at half-maximal effect.
SMILES,HCV inh,Pf growth 48h,Pf growth 96h,AMA1-RON2 inh
CC(C)NC(=O)C1(C)CCCN1C(=O)c1ccc2c(c1)C(C)(C)CCC2(C)C (centres undefined),nt,nt,nt,1.7%
COCCn1c(C)cc(C(=O)CSc2nc3ccccc3s2)c1C,10µM*,49.2%,7.0%,-20.5%
O=C(NCCN1CCOCC1)Nc1ccc(Cl)cc1,-4.1%,30.9%,4.65µM*,9.1%
c1ccc(Cn2c(SCCN3CCOCC3)nnc2-c2cccnc2)cc1,-12.1%,nt,10.4µM*,-15.7%
CC(=O)c1c(C)[nH]c(C(=O)OCC(=O)Nc2ccccc2Cl)c1C,?,-16.4%,-19.2%,-2.6%
CCc1ccc2nc(N3C(=O)c4oc5ccccc5c(=O)c4C3c3ccc(OC)c(OC)c3)sc2c1 (centres undefined),7.9%,4.7%,9.3%,nt
Cc1ccc(SCc2cc(=O)[nH]c(/N=C(\N)Nc3ccccc3Sc3ccccc3)n2)cc1,14.6%,?,10.4µM*,-7.1%
COc1ccc(OC)c(C(C)NC(=O)c2ccc(Br)cc2)c1 (centres undefined),-1.2%,-1.0%,111.3%,4.9%
CC1=Nc2cc(Cl)ccc2Oc2ccccc21,-2.5%,15.4%,2.08µM*,10.5%
CNS(=O)(=O)c1cnccc1N1CCN(c2cccc(C(F)(F)F)c2)CC1,0.0%,?,14.7µM*,8.8%
CCOC(=O)c1sc(NC(=O)Cn2nnc3sc4c(c3c2=O)CCC(C(C)(C)C)C4)nc1C (centres undefined),26.5%,9.28µM*,0.0%,-11.2%
CCCCOC(=O)c1ccc(NC(=O)COC(=O)CSc2nc(C)cc(C)n2)cc1,-8.2%,40.4%,76.2%,2.6%
COC(=O)c1ccc(CSc2nc(N3CCOCC3)c3c(c2C#N)CC(C)(C)OC3)o1,7.7%,8.28µM*,157.1%[5.75 µM],-6.2%
O=S(=O)(c1ccc(F)c(F)c1)N1CCN(CCc2ccccc2)CC1,?,-9.9%,20.9%,-3.3%
CC[C@@H](C(=O)[C@@H](C)[C@@H](O)[C@H](C)[C@@H]1O[C@@H]([C@@H](CC)C(=O)O)CC[C@@H]1C)[C@H]1O[C@]2(C=C[C@@H](O)[C@]3(CC[C@@](C)([C@H]4CC[C@](O)(CC)[C@H](C)O4)O3)O2)[C@H](C)C[C@@H]1C,0.355µM*,nt,nt,-6.3%
Cc1cc(S(=O)(=O)NCC(c2ccc3c(c2)OCO3)N2CCOCC2)ccc1F (centres undefined),2.8%,?,14.7µM*,-5.1%
Cc1ccc(NC(=O)C2CCCN(c3ncccn3)C2)c(C)c1 (centres undefined),5.5%,72.8%,13.1µM*,-2.7%
CCOC(=O)c1[nH]c(C)c(C(=O)OCC(=O)Nc2sc3c(c2C#N)CCCCC3)c1C,?,11.4%,25.7%,-3.8%
CCOc1ccc(-n2c(SCC(N)=O)nc3c(c2=O)SCC3)cc1,-14.9%,8.28µM*,-30.5%,-4.3%
CSc1ccccc1NC(=O)c1cc(C)on1,nt,nt,66.6%,-2.8%
CCC(=O)N1CCCC(C)(C(=O)Nc2ccc3scnc3c2)C1 (centres undefined),nt,nt,nt,-1.5%
CN(CCOc1ccc(Cl)cc1)C(=O)c1cccc(S(=O)(=O)N2CCN(c3ccccc3)CC2)c1,3.55µM*,nt,nt,-8.8%
C[C@@H]1CN([C@H](C)CO)C(=O)c2cc(NS(=O)(=O)c3ccc(F)cc3)ccc2O[C@@H]1CN(C)Cc1ccc(Cl)c(Cl)c1,6.31µM*,nt,nt,-0.4%
Nc1ccc2ccccc2c1,-10.7%,nt,nt,?
O=C(NC1CCCc2c1cnn2-c1ccc(F)cc1F)c1ccccc1N1CCOCC1 (centres undefined),nt,?,4.15µM*,-11.8%
SMILES,HCV inh,Pf growth 48h,Pf growth 96h,AMA1-RON2 inh
OC[C@@H]1CN(CCc2ccccc2)C[C@H](n2cnc3c(NCc4ccc(F)cc4)ncnc32)O1,nt,nt,nt,3.1%
CCOCCOC(=O)CCSc1n[nH]c(=O)[nH]c1=O,6.3%,13.6%,10.4µM*,0.8%
COc1cccc(C2CC(c3ccc(NS(C)(=O)=O)cc3)=NN2C(=O)c2ccccc2)c1OC (centres undefined),-10.8%,?,-75.6%,1.9%
COc1ccc(/C(C)=N\NC(=O)c2ccc3c(c2)OCO3)cc1OC,nt,15.2%,106.7%,nt
CC(=O)c1ccc(NC(=O)N2CCN(c3cccc(Cl)c3)CC2)cc1,12.6µM*,4.65µM*,?,-1.0%
COc1ccc(NC(=O)N(C)C[C@H]2Oc3c(NC(=O)Nc4ccc(C(F)(F)F)cc4)cccc3C(=O)N([C@H](C)CO)C[C@@H]2C)cc1,6.31µM*,nt,nt,0.2%
COc1ccc(-c2nc(=S)c3ccc4ccccc4c3[nH]2)cc1,-4.4%,?,24.6%,57.9%
CCN(CC)C(=O)c1sc2nc(N3CCOCC3)c3c(c2c1N)CCCC3,?,?,nt,-7.9%
COCCn1nnnc1C(c1cccs1)N1CCN2CCCC2C1 (centres undefined),7.6%,-1.2%,62.8%,2.9%
O=C(Nc1cccc(S(=O)(=O)c2cccc(NC(=O)c3ccco3)c2)c1)c1ccco1,11.2µM*,13.1µM*,11.7µM*,1.8%
Cc1ccc2c(c1C)NC(C)CC2C (centres undefined),2.6%,13.1µM*,?,-7.0%
Cc1ccc(NC(=O)N2CCN(c3ncccc3C(F)(F)F)CC2)cc1,?,8.28µM*,13.1µM*,-6.0%
COc1ccc(-c2nnc3n(CCc4ccccc4)c(=O)c4ccccc4n23)c(OC)c1,10.3%,13.1µM*,4.65µM*,13.8%[11.6 µM]
Cc1ccc(Nc2[nH]c(=O)c3ccccc3c2C(=O)c2ccccc2)cc1,1.7%,nt,nt,0.5%
CN(Cc1ccc(Cl)cc1Cl)C(=O)c1cccc(S(=O)(=O)N2CCN(c3ccccc3)CC2)c1,12.6µM*,?,?,-16.5%
Cc1cc2c(cc1C)-n1nnnc1C(N1CCN(c3ccccn3)CC1)C(c1ccc3c(c1)OCO3)=N2 (centres undefined),nt,nt,nt,-4.3%
COc1ccccc1N1CCN(Cc2cc(=O)n3ccsc3n2)CC1,13.6%,11.4%,0.0%,6.4%
Cc1cc(C(=O)NCC(c2cccs2)N2CCOCC2)ccc1[N+](=O)[O-] (centres undefined),6.5%,-13.6%,-1.6%,96.7%
OC(CCN1CCC2CCC(C2)C1)c1ccc(Br)cc1 (centres undefined),31.6µM*,nt,nt,1.6%
Cc1cc(OCC(=O)OCC(=O)NCc2ccc3c(c2)OCO3)ccc1Cl,6.5%,-15.4%,3.0%,-0.9%
O=[N+]([O-])c1cc(CN2CCN(c3cccc(C(F)(F)F)c3)CC2)c2cccnc2c1O,3.98µM*,0.828µM*,?,-82.0%
CC(=O)NCC(=O)OC(C(=O)c1ccccc1)c1ccc(Cl)cc1 (centres undefined),33.8%,-19.5%,?,26.1%
Cn1cc(S(=O)(=O)c2ccccc2)n(C)c1=O,3.9%,-4.2%,23.9%,7.7%
Cc1ccc(N(CC(=O)NC(C)(C)C)C(=O)CNC(=O)c2cccs2)cc1C,9.8%,?,43.6%,-0.5%
CC1C(=O)N2CCCc3cc(S(=O)(=O)NCc4ccccc4Cl)cc1c32 (centres undefined),-24.3%,13.1µM*,-13.4%,-11.2%
CCOc1ccc(-c2cc(C(=O)NCCCN3CCCC3)c3ccccc3n2)cc1,?,11.7µM*,-7.0%,-11.1%
C=CCNc1ncnc2c1ncn2[C@H]1CN(Cc2cc(OC)c(OC)c(OC)c2)C[C@@H](CO)O1,nt,nt,nt,9.7%
Cc1cc(C)n(C(=O)/C(C#N)=N/Nc2cc(Cl)cc(Cl)c2)n1,10µM*,11.7µM*,?,-1.9%

# Screening data from PubChem BioAssay.
